# Source: the supplement of paper PMC12067093, “Discovery and optimisation of a covalent ligand for TRIM25 and its application to targeted protein ubiquitination” (Chemical Science, 2025)
# Targets with the largest changes are over-represented here; the source holds about 21,000 in all.
# Target: PKN2_Q16513_118_LQELNAHIVVSDPEDITDCPR (UniProt Q16513)
# Assay: probe-labelled cysteine peptide fold change vs DMSO (competition) (log2 fold change); higher = less target engagement (more negative = stronger competition)
# Details: THP-1, incubation time: 4 h
# 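Further: competitive profiling in live THP-1 cells: cysteine peptides tagged with an iodoacetamide desthiobiotin (IA-DTB) probe, intensity after compound treatment relative to DMSO-treated cells.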
# Sequence of UniProt Q16513 (Q16513 whole entry, looked up): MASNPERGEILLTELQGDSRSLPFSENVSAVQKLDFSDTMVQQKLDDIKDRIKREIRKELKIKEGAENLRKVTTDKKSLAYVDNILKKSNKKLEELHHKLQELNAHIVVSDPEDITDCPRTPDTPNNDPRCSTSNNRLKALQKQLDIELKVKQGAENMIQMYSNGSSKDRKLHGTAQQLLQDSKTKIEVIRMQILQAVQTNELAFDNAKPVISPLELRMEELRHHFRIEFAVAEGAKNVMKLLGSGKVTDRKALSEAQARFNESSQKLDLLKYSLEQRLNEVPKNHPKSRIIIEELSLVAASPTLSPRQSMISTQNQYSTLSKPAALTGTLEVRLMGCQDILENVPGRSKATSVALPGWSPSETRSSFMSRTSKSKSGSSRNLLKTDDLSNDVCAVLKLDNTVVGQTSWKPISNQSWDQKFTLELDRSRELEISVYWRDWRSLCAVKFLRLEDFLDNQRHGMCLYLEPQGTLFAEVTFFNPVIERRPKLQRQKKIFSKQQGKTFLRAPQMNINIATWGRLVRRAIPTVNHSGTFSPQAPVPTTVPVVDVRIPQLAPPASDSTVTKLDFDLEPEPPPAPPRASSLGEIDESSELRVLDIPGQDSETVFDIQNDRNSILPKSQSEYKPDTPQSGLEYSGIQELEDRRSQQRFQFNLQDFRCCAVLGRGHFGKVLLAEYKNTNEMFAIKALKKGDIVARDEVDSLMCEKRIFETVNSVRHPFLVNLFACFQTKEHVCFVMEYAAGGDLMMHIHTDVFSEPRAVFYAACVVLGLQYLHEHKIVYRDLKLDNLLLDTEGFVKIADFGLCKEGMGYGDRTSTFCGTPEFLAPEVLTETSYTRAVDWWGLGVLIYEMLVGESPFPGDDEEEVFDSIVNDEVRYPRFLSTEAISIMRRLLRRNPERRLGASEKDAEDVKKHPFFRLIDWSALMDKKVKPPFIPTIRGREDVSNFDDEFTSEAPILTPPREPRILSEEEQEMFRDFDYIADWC
smiles,measurement,setting,value
Cc1cc(C(=O)N2CCCN(C(=O)CCl)CC2)ccc1-c1ccccc1 [compound 10],probe-labelled cysteine peptide fold change,10 µM,-0.00661
same,probe-labelled cysteine peptide fold change,50 µM,0.269
